# Reference: publication PMC8769072, “Proteome‐scale mapping of binding sites in the unstructured regions of the human proteome” (Molecular Systems Biology, 2022)
# YAP1 169-207, P46937, sequence (P46937 169-207): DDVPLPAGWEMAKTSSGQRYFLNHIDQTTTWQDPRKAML
# TLN1 309-401, Q9Y490, sequence (Q9Y490 309-401): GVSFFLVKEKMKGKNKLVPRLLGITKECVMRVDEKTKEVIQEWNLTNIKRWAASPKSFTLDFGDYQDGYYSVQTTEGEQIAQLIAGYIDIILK
# TSG101 1-145, Q99816, sequence (Q99816 1-145): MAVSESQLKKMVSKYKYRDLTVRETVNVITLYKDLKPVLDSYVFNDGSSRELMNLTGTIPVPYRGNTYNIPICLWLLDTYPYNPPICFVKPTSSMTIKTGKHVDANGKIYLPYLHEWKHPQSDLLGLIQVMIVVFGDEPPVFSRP
binder,measurement,setting,value
"LPQYNNAPPPQAAVQQ [ERVK-6, Q7LDI9]",selected by phage display,"YAP1 169-207, P46937",confidence 2 (active)
"GDTEAWQFPVMLEPMP [ERVK-21, P62683]",selected by phage display,"TLN1 309-401, Q9Y490",confidence 2 (active)
"LNPTAPPSRQGSELHE [ERVK-9, P63128]",selected by phage display,"TSG101 1-145, Q99816",confidence 2 (active)
